A short description of assay [1]: BSK_LPS_PGE2: BioMAP Diversity Plus: LPS Assay for Prostaglandin E2 (PGE2) Biomarker Activity (AID 2283082). The note with it: primary human HUVEC with PBMC; actives raise or lower the signal. In short, it runs like this: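 PGE2 release measured by ELISA in an LPS-activated co-culture of human umbilical vein endothelial cells and peripheral blood mononuclear cells, read at 24 h post-dosing. DMSO served as baseline for bidirectional curve fitting.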

Read-out in assay [2]: Tissue Factor, F3 (gene 2152)
The assay is described as follows: BSK_LPS_TissueFactor: BioMAP Diversity Plus: LPS Assay for Tissue Factor Biomarker Activity (AID 2283084). The note with it: primary human HUVEC with PBMC; actives raise or lower the signal. The method, boiled down:
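Human umbilical vein endothelial cells co-cultured with peripheral blood mononuclear cells were dosed and stimulated with LPS. Cell-surface CD142 was quantified by ELISA at 24 h. Activity was fitted bidirectionally against DMSO baseline.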

Read-out in assay [3]: Vascular cell adhesion molecule 1 (VCAM1), VCAM1 (gene 7412)
The assay is described as follows: BSK_LPS_VCAM1: BioMAP Diversity Plus: LPS Assay for Vascular cell adhesion molecule 1 (VCAM1) Biomarker Activity (AID 2283086). The note with it: primary human HUVEC with PBMC; actives raise or lower the signal. In short, it runs like this:
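VCAM-1 quantified by ELISA in an LPS-activated co-culture of human endothelial cells and peripheral blood mononuclear cells, read 24 h post-treatment. Fitted in both directions versus DMSO; parallel SRB staining flags overt cytotoxicity.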

Read-out in another assay: CD38, CD38 (gene 952)
The assay can be described thus: BSK_SAg_CD38: BioMAP Diversity Plus: SAg Assay for CD38 Biomarker Activity (AID 2283087). The note with it: primary human HUVEC with PBMC; actives raise or lower the signal. In short, it runs like this: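 CD38 quantified by ELISA (fluorescence) in a superantigen-activated endothelial cell–PBMC co-culture at 24 h post-dose. Activity fitted in both directions relative to DMSO; parallel SRB and Alamar Blue cytotoxicity read-outs.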

Read-out in the next assay: CD40, CD40 (gene 958)
The assay can be described thus: BSK_SAg_CD40: BioMAP Diversity Plus: SAg Assay for CD40 Biomarker Activity (AID 2283088). The following applies: primary human HUVEC with PBMC; actives raise or lower the signal. The method, boiled down: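 Human umbilical vein endothelial cells co-cultured with PBMC; CD40 levels measured by ELISA with fluorescence read-out 24 h after chemical dosing. Gain or loss of signal fitted bidirectionally against DMSO baseline.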

Read-out in a further assay: CD69, CD69 (gene 969)
The assay can be described thus: BSK_SAg_CD69: BioMAP Diversity Plus: SAg Assay for CD69 Biomarker Activity (AID 2283089). The note with it: primary human HUVEC with PBMC; actives raise or lower the signal. The method, boiled down:
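Endothelial/PBMC co-culture; chemical added; 24 h incubation; CD69 ELISA with fluorescence detection; bidirectional fit vs DMSO.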

Read-out in assay [4]: Monocyte Chemoattractant Protein-1 (MCP1), CCL2 (gene 6347)
The assay is described as follows: BSK_SAg_MCP1: BioMAP Diversity Plus: SAg Assay for Monocyte Chemoattractant Protein-1 (MCP1) Biomarker Activity (AID 2283090). The note with it: primary human HUVEC with PBMC; actives raise or lower the signal. The method, boiled down:
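Values derive from bidirectional fitting of ELISA-measured MCP1 against DMSO controls. Readings were taken 24 h after dosing human vascular endothelial cells co-cultured with peripheral blood mononuclear cells under superantigen stimulation.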

Read-out in assay [5]: E-selectin (Homo sapiens) (UniProt P16581)
The assay can be described thus: BSK_SAg_Eselectin: BioMAP Diversity Plus: SAg Assay for Eselectin Biomarker Activity (AID 2283091). The following applies: primary human HUVEC with PBMC; actives raise or lower the signal. In short, it runs like this:
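HUVEC co-cultured with PBMC, compound dosed then read at 24 h; E-selectin measured by ELISA. Activity fitted bidirectionally against DMSO as negative control and baseline.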

Read-out in assay [6]: Monokine induced gamma interferon (MIG), CXCL9 (gene 4283)
The assay can be described thus: BSK_SAg_MIG: BioMAP Diversity Plus: SAg Assay for Monokine induced gamma interferon (MIG) Biomarker Activity (AID 2283092). The following applies: primary human HUVEC with PBMC; actives raise or lower the signal. The method, boiled down: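 Measures CXCL9 protein by ELISA in a human vascular primary-cell co-culture (umbilical vein endothelium with PBMC) 24 h after chemical addition. Activity is scored up or down from the DMSO control.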

The nature of assay [7]: BSK_SAg_PBMCCytotoxicity: PBMC Cytotoxicity Assessment in the BioMAP Diversity Plus: SAg Assay (AID 2283093).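 Further: PBMC viability measured as Alamar Blue reduction fluorescence at 546/580 nm; fitted both ways against DMSO so a hit may be loss or gain of signal.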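 On AC50: PBMC superantigen activated with SEB plus TSST-1 one hour after compound addition.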 The note with it: primary human HUVEC with PBMC. The method, boiled down:
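Alamar Blue reduction (6 h, ex/em 546/580 nm) read after 90 h culture of PBMC pre-dosed 1 h then stimulated with SEB plus TSST-1, 20 ng/mL each. Gain or loss of signal fitted relative to DMSO.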

Read-out in assay [8]: Interleukin-8 (IL8), CXCL8 (gene 3576)
The assay is described as follows: BSK_SAg_IL8: BioMAP Diversity Plus: SAg Assay for Interleukin-8 (IL8) Biomarker Activity (AID 2283094). The note with it: primary human HUVEC with PBMC; actives raise or lower the signal. In short, it runs like this: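 ELISA readout of IL-8 from a superantigen-activated endothelial/PBMC primary human co-culture, taken 24 h post-dosing and fitted in both directions against DMSO; parallel SRB total-protein staining flags overt cytotoxicity.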

Assay [9] can be described thus: BSK_SAg_Proliferation: Cell Proliferation Assessment in the BioMAP Diversity Plus: SAg Assay (AID 2283095).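 Further: relative cell number as total protein by SRB absorbance in sub-confluent culture.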 The note with it: primary human HUVEC with PBMC. The method, boiled down:
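Relative cell number in the endothelial cell/PBMC co-culture was quantified at 96 h by SRB staining (0.1% SRB, 10% TCA fixation, read at 560 nm). Curves were fitted in both directions relative to DMSO baseline.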

Assay [10] is described as follows: BSK_SAg_SRB: Viability Assessment in the BioMAP Diversity Plus: SAg Assay (AID 2283096).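 Further: cells read one day after compound addition; hits may be either gain or loss of signal compared with DMSO.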 The following applies: primary human HUVEC with PBMC. In short, it runs like this:
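SRB absorbance at 560 nm served as the viability read-out. Cells (HUVEC plus peripheral blood mononuclear cells) were TCA-fixed and stained 24 h post-dosing; activity fitted in both directions against DMSO controls.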

Assay [11] concerns the target human CYP19A1, CYP19A1 (gene 1588) (UniProt P11511). The assay is described as follows: NVS_ADME_hCYP19A1: NovaScreen (NVS) CYP450-related Enzyme Activity (ADME) Assay for human CYP19A1 (AID 2283098; active means hit-call score of the fitted dose curve at least 0.9, where 1 is the maximum;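 further: potency for inhibitors seen as loss of fluorescent enzyme signal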). In short, it runs like this: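 Primary testing was in duplicate at a single 10 uM concentration, with actives followed up in concentration-response series. Fluorescence read-out of recombinant enzyme activity at 0.5 h, cell-free. Acetonitrile was the negative-control baseline.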

Assay [12] addresses human CYP2D6, CYP2D6 (gene 1565) (UniProt P10635). The assay is described as follows: NVS_ADME_hCYP2D6: NovaScreen (NVS) CYP450-related Enzyme Activity (ADME) Assay for human CYP2D6 (AID 2283107; active means hit-call score of the fitted dose curve at least 0.9, where 1 is the maximum). In short, it runs like this:
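Cell-free assay using recombinant enzyme expressed in insect cells, with fluorescence-intensity readout of enzyme activity 1 hour after chemical dosing. Loss of signal versus acetonitrile negative control indicates inhibition. Primary screen ran in duplicate at 10 uM; actives were retested in concentration series.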

The target in assay [13] is human CYP2C9, CYP2C9 (gene 1559) (UniProt P11712). The assay is described as follows: NVS_ADME_hCYP2C9: NovaScreen (NVS) CYP450-related Enzyme Activity (ADME) Assay for human CYP2C9 (AID 2283108; active means hit-call score of the fitted dose curve at least 0.9, where 1 is the maximum). The method, boiled down: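 Fluorescence readout of CYP2C9 activity (SF9-expressed human enzyme) at 0.75 h. The primary screen used 10 uM in duplicate, with concentration-response follow-up for actives; acetonitrile was the negative control.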

What is called AC50 is the concentration at which the activity in the assay is half-maximal.

The structures appear in SMILES notation. Results filed as inconclusive are left out. Active and inactive are the calls of the source. How the source made its calls, unless noted: active means hit-call score of the fitted dose curve at least 0.9, where 1 is the maximum; inactive means score below 0.9.

E-selectin (Homo sapiens), sequence (P16581 whole entry, looked up): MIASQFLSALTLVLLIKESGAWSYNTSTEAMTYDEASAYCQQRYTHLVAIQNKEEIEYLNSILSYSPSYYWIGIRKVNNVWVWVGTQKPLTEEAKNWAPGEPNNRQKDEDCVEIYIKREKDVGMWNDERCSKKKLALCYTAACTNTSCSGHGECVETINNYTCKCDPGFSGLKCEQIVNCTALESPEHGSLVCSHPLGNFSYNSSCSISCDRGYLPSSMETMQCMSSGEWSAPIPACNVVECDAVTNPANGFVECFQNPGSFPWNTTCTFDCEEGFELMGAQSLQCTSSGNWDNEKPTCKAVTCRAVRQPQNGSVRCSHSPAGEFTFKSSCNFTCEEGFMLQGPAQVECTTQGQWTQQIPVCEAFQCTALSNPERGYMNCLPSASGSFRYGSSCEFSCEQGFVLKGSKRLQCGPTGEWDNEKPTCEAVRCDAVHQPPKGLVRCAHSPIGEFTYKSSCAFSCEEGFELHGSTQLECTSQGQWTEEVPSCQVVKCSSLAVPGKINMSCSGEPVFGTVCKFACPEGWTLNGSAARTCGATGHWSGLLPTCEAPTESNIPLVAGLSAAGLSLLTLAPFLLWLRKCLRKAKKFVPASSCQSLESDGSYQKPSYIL
human CYP2C9, CYP2C9 (gene 1559), sequence (P11712 whole entry, looked up): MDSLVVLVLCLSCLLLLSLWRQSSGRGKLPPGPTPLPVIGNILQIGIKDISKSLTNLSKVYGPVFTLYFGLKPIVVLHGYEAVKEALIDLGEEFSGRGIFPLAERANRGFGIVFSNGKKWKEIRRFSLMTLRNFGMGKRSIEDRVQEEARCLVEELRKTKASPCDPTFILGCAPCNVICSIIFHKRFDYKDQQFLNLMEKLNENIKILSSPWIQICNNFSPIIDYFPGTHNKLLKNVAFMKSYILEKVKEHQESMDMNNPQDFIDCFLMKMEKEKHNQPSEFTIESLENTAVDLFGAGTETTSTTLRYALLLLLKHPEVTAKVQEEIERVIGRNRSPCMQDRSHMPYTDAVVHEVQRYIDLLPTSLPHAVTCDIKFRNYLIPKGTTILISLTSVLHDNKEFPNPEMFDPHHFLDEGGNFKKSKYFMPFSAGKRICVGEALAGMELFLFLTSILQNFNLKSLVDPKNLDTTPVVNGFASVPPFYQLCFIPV
human CYP2D6, CYP2D6 (gene 1565), sequence (P10635 whole entry, looked up): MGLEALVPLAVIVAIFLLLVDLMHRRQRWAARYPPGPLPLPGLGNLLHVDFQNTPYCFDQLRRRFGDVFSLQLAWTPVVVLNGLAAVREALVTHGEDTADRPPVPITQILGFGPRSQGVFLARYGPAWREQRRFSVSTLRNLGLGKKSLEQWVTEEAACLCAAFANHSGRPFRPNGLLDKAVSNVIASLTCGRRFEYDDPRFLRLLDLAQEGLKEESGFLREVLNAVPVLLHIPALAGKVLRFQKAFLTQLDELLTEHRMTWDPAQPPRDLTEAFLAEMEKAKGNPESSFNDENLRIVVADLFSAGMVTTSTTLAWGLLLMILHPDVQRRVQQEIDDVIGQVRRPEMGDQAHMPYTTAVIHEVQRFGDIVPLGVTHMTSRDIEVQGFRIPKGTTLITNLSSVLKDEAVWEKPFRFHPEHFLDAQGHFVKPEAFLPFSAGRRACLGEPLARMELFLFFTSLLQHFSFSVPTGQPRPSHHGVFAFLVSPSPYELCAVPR
human CYP19A1, CYP19A1 (gene 1588), sequence (P11511 whole entry, looked up): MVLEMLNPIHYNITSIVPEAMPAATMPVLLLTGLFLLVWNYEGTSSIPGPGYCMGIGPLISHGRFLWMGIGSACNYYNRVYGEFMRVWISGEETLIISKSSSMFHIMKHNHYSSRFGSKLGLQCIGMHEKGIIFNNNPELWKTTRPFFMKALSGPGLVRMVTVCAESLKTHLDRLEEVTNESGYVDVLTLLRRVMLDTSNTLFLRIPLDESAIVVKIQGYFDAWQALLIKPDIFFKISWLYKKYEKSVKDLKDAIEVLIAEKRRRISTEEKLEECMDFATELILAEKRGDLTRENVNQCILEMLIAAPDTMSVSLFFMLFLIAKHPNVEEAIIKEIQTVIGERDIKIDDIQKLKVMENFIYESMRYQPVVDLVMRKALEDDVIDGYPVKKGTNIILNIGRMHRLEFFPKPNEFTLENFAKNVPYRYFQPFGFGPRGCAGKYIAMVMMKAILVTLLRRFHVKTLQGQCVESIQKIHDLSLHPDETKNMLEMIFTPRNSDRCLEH

As for `C=C(C)C(=O)OCCOCCOCCOCCOC(=O)C(=C)C`, the outcome in [1] was “inactive”; in assay [2], “inactive”; in [3], “inactive”; in the assay with CD38, CD38 (gene 952) it was “inactive”; in the assay with CD40, CD40 (gene 958) it was “inactive”; in the assay with CD69, CD69 (gene 969), “inactive”. The outcome in assay [4], in [5], in [6], in assay [7], in assay [8] and in assay [10] was inactive. Moreover, the AC50 in [9] was 23.9 µM (active).
For the compound `CCCCCCC(=O)c1ccccc1`, the AC50 in assay [11] was 5.7 µM (active).
Turning to `C[C@@H]1CCN(C(=O)[C@H](CCCN=C(N)N)NS(=O)(=O)c2cccc3c2NC[C@H](C)C3)[C@@H](C(=O)O)C1`, the outcome is “inactive” in assay [1]; “inactive” in assay [2]; “inactive” in assay [3]; “inactive” in the assay with CD38, CD38 (gene 952); “inactive” with CD40, CD40 (gene 958); “inactive” with CD69, CD69 (gene 969). The result in assay [4], in assay [5], in [6], in assay [7], in assay [8] and in [9] was inactive. The result in assay [10] was inactive.
In the case of `C=CC(C)(O)CCC=C(C)C` (centres undefined), the outcome in assay [1] was “inactive”; in assay [2] it was “inactive”; in assay [3], “inactive”; with CD38, CD38 (gene 952), “inactive”; in the assay with CD40, CD40 (gene 958), “inactive”; in the assay with CD69, CD69 (gene 969), “inactive”. Further, the outcome in assay [4], in assay [5], in [6], in [7], in [8] and in assay [9] was inactive. Also, the outcome in [10] was inactive.
As for `CC=Cc1ccc(OCC)c(O)c1`, the AC50 in [1] is 0.44 µM (active). The outcome is “inactive” in assay [2]; “inactive” in assay [3]; “inactive” in the assay with CD38, CD38 (gene 952); “inactive” with CD40, CD40 (gene 958); “inactive” in the assay with CD69, CD69 (gene 969); “inactive” in [4]. Moreover, the result in assay [5], in assay [6], in [7], in [8], in assay [9] and in [10] was inactive.
`COc1cc(Cl)c(OC)cc1N`: the outcome in [1] was “inactive”; in assay [2], “inactive”; in assay [3] it was “inactive”; in the assay with CD38, CD38 (gene 952) it was “inactive”; in the assay with CD40, CD40 (gene 958) it was “inactive”; with CD69, CD69 (gene 969), “inactive”. Moreover, the result in assay [4], in [5], in assay [6], in assay [7], in assay [8] and in assay [9] was inactive. The outcome in assay [10] and in assay [13] was inactive. The half-maximal activity concentration (AC50) in assay [12] is 0.992 µM (active).
For the compound `C1=CC2C3C=CC(C3)C2C1` (centres undefined), the outcome in [1] is “inactive”; in [2], “inactive”; in assay [3] it was “inactive”; with CD38, CD38 (gene 952), “inactive”; in the assay with CD40, CD40 (gene 958) it was “inactive”; with CD69, CD69 (gene 969) it was “inactive”. Also, the outcome in assay [4], in assay [5], in [6], in assay [7], in assay [8] and in assay [9] was inactive. In addition, the outcome in assay [10] was inactive.
As for `O=C1OC[C@H](Cc2cccc(O)c2)[C@H]1Cc1cccc(O)c1`, the outcome in assay [1] was “inactive”; in assay [2], “inactive”; in [3], “inactive”; in the assay with CD38, CD38 (gene 952) it was “inactive”; with CD40, CD40 (gene 958), “inactive”; with CD69, CD69 (gene 969), “inactive”. Besides, the result in [4], in assay [5], in assay [6], in [7], in [8] and in assay [9] was inactive. For the same compound, the result in assay [10] was inactive.
`CCCCCCOCCOCCO`: in assay [13], the AC50 is 0.238 µM (active).
For the compound `CCCCCC(C=O)=Cc1ccccc1`, the AC50 in [1] was 34 µM (active); in [3], 30.4 µM (active); in [7], 31 µM (active); in assay [9], 33.1 µM (active). For the same compound, the outcome was “inactive” in [2]; “inactive” with CD38, CD38 (gene 952); “inactive” with CD40, CD40 (gene 958); “inactive” with CD69, CD69 (gene 969); “inactive” in assay [4]; “inactive” in assay [5]. Also, the result in assay [6], in [8] and in assay [10] was inactive.
`CCCCC(CC)COC(C)=O` (centres undefined): in assay [12], the AC50 was 5 µM (active).

These data come from PubChem BioAssay (EPA / NIEHS).
